DUSP3 inh = DUSP3 (human) phosphatase inhibition; recombinant VHR phosphatase, pNPP absorbance; inhibition, % at 13.3 µM; 290,000 tested, 0.52% active; AID 1654; in the data active = inhibition above about 50%
Target sequence (P51452 whole entry, looked up): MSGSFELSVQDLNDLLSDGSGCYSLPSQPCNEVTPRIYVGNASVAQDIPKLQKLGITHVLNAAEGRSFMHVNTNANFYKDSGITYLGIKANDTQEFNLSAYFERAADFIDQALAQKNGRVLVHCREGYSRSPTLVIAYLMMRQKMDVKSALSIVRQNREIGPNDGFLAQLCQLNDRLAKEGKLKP
Mtb RmlCD inh = M. tuberculosis RmlC/RmlD inhibition | RmlC+RmlD coupled enzyme assay, percent inhibition; primary screen in compound mixtures | inhibition, % at 3.6 µM | 160,000 tested, 0.03% active | AID 1533; in the data active = inhibition mostly above about 34%, no sharp cut-off; inconclusive = no clear call, values can overlap the other calls; inactive = mostly below about 22%
* marks the source's active call; other numbers are inactive results; ? = inconclusive; · = no result shown. An excerpt weighted towards active compounds, which were near 0.54% of everything screened.

SMILES	DUSP3 inh	Mtb RmlCD inh
Cc1c(C(=O)O)oc2c(F)cccc12	37	-6
CCN(Cc1ccccc1)S(=O)(=O)c1ccc(S(=O)(=O)N2CCN(C)CC2)cc1	36	5
C=CCn1c(NCc2cc(C)ccc2O)nc2ccccc21	50*	12
COC(CNC(=O)c1ccc2c(c1)ncn2-c1ccc(F)cc1F)OC	1	-8
O=C(N/N=C/c1cccc([N+](=O)[O-])c1)c1cc(-c2ccc3c(c2)OCO3)n[nH]1	51*	-7
O=Cc1ccc(OC(=O)C2CC(=O)N(c3ccc(F)cc3)C2)cc1 (stereo not drawn)	51*	·
COc1ccc(C(=O)C2CCCN(C3CSCCSC3)C2)c(C)c1 (stereo not drawn)	1	14
COc1cccc(/C=N/NC(=O)c2cc3c(OC)cccc3[nH]2)c1OC	21	-7
O=C1/C(=C/c2ccccc2)SC(=S)N1CCCC(=O)N1CCCCC1CCO (stereo not drawn)	51*	·
Cn1cc(CNC(=O)C2CCC(=O)N(Cc3ccc(Cl)cc3)C2)cn1 (stereo not drawn)	8	·
Cc1ccc(C)c(OCC(=O)Nc2ccc(S(=O)(=O)Nc3onc(C)c3C)cc2)c1	2	·
O=C(Nc1nnc(-c2ccccc2Cl)o1)c1ccco1	2	10
CCN(CC)S(=O)(=O)c1ccc(S(=O)(=O)N2CCC(N3CCCCC3)CC2)cc1	31	·
O=C(Nc1ccccc1)N1CCCc2ccccc21	22	-8
Cc1ccc(OCC(=O)NC(C)c2ccc(Cl)c(Cl)c2)c([N+](=O)[O-])n1 (stereo not drawn)	52*	·
CCn1cc(C(=O)NNC(=O)c2ccc(Cl)cc2)c(=O)c2ccc(C)nc21	52*	-9
COc1ccccc1/C=C/C(=O)NCC(=O)N/N=C/c1ccccc1	10	6
CCOc1ccc(CCNC(=O)COC(=O)c2cc([N+](=O)[O-])ccc2N2CCOCC2)cc1OCC	20	·
Cc1c(C(=O)NCCO)sc2nc3n(c(=O)c12)CCC3	31	·
O=C(CCc1nc(-c2ccccc2)no1)NCCc1ccccc1	9	13
CC(C)N1CC(C(=O)Nc2cccc([N+](=O)[O-])c2)CC1=O (stereo not drawn)	56*	·
Oc1ccc(Oc2ccc(Oc3ccc(O)cc3)cc2)cc1	8	·
COc1ccc(CCN2CC(C(=O)N(C)CCOc3ccccc3)CCC2=O)cc1 (stereo not drawn)	2	·
O=C(CN1CCCC1)NC(c1ccccc1)c1ccccc1	51*	·
CCNC(=O)COc1ccc(/C=C2\COc3ccccc3C2=O)cc1OC	10	·
SMILES	DUSP3 inh	Mtb RmlCD inh
COc1ccccc1C(=O)N/C(=C\c1ccc(Br)cc1)C(=O)N1CCCC1	9	-3
CCC(C)NC(=O)NCc1ccccc1F (stereo not drawn)	56*	82
CCc1nonc1NC(=O)c1oc2ccc(C)cc2c1C	-4	·
CCC1=Nc2cc(C(=O)NCCN3CCCC3)ccc2Sc2ccccc21	58*	·
COc1ccc(CN2CCOCC2)cc1	52*	·
CC(=O)NNC(=O)c1[nH]c2ccc(Br)cc2c1-c1ccccc1	-2	·
NC(=O)c1cc2c3ccccc3ccn2c1-c1ccccc1	64*	32
O=C(NCCCl)NNc1c(Cl)cc(Cl)cc1Cl	-9	3
CC(C)(C)c1ccc2c(c1)OC(C(=O)N/N=C/c1ccc([N+](=O)[O-])o1)CO2 (stereo not drawn)	57*	-5
CSc1ccc(C(=O)C2CCCN(C(=O)CCc3cnn(C)c3)C2)cc1 (stereo not drawn)	50*	·
CC(=C\C(=O)O)/C(=C/c1ccccc1)C(=O)O	5	-7
N/C(=N\OC(=O)Oc1ccccc1)c1ccc(Br)cc1	16	·
CCc1ccccc1NC(=S)N(Cc1ccc(OC)cc1)CC1CCC(C(=O)O)CC1 (stereo not drawn)	16	·
Cc1ccc(N2CC(C(=O)NCCC(C)C)CC2=O)cc1 (stereo not drawn)	13	?
Cc1cccn2c(=O)c3cc(C(=O)NCC4CCCO4)c(=N)n(CCN4CCOCC4)c3nc12 (stereo not drawn)	28	·
Cc1ccc(C(C)NC(=O)c2ccc3c(c2)OCCO3)cc1C (stereo not drawn)	55*	·
O=C(Nc1ccncc1Cl)c1ccncc1	-46	·
Cc1oc(-c2ccccc2Cl)nc1CS(=O)CC(=O)NCCCN1CC(C)CC(C)C1 (stereo not drawn)	52*	·
COc1cccc(CSc2nccn2C)c1	-4	·
Cc1ccc(NC(=O)C(Cc2ccccc2)NC(=O)c2ccco2)cc1 (stereo not drawn)	4	9
CCc1ccc(NC(=S)NC(=O)c2c(-c3ccccc3Cl)noc2C)cc1	5	-2
O=C(c1ccco1)N1CCN(Cc2cn[nH]c2-c2ccc(F)cc2F)CC1	25	-4
O=[N+]([O-])c1ccc(NCCNS(=O)(=O)c2ccccc2)cc1	16	-5
O=C(c1ccc(OC2CCN(CCc3ccccc3)CC2)cc1)N1CCCC(CCCO)C1 (stereo not drawn)	-4	·
O=C(NCc1ccco1)c1cc(-c2ccncc2)nc2ccccc12	8	-1
SMILES	DUSP3 inh	Mtb RmlCD inh
CC(C)c1ccc(NC(=O)NN2CCOCC2)cc1	20	-13
CCN(CC)CCOC(=O)c1ccc(NC(=O)C2(c3ccccc3)CCCC2)cc1	54*	-13
CC(c1nccs1)N(C)C(=O)CCc1nnc(Cc2c[nH]c3ccccc23)o1 (stereo not drawn)	9	5
COc1cccc(/C=N/Nc2nc3ccccc3n3cnnc23)c1O	16	-1
Cc1ccccc1NC(=O)C1CCN(S(=O)(=O)c2cccc3nonc23)CC1	21	·
CCCc1[nH]n(-c2ccc([N+](=O)[O-])cc2)c(=O)c1C=NCCc1c[nH]c2ccccc12	30	7
COc1ccc(CCN(C)Cc2c(O)ccc3ccccc23)cc1OC	58*	·
COCCN1CCN(C(=O)C2CCC(=O)N(CCc3cccc(F)c3)C2)CC1 (stereo not drawn)	0	·
Cc1cc(C)cc(N=C2NC(=O)CS2)c1	59*	·
COC(=O)c1nc(N)sc1-c1ccccc1	-16	12
CC(C)Oc1ccccc1C1CC(=O)Nc2c1c(=O)n(C)c(=O)n2C (stereo not drawn)	59*	-10
Cc1ccc(OCC(=O)Nc2cc(C)on2)c([N+](=O)[O-])n1	26	-9
Cc1cccc(NC(=O)C2CC(=O)n3cnnc3S2)c1 (stereo not drawn)	19	-11
NS(=O)(=O)c1ccc(NC(=O)COC(=O)c2cc3ccccc3cc2O)cc1	14	-6
COc1ccc(NC(=O)C(CCS(C)(=O)=O)NC(C)=O)cc1 (stereo not drawn)	16	·
CCC(=O)Nc1cc2c(C)cc(=O)oc2cc1C	56*	2
COc1ccc(N2CCN(C3CCCN(Cc4ccc(F)cc4Cl)C3)CC2)cc1 (stereo not drawn)	51*	·
Cc1ccn(-c2ccc(NC(=O)c3cccs3)cc2)n1	-36	·
Cc1cc(C)nc(NS(=O)(=O)c2ccc(NC(=O)Cc3ccc(F)cc3)cc2)n1	54*	·
N#CCC(=O)N/N=C/c1cc([N+](=O)[O-])ccc1N1CCCC1	16	15
COc1ccc(C(C(=O)NCCC(C)C)N(CCO)C(=O)c2snc(C(N)=O)c2N)cc1OC (stereo not drawn)	4	·
CN(C)N=Nc1nc2c(c(=O)n(C)c(=O)n2C)n1C	13	4
Cc1cc([N+](=O)[O-])nn1CCCC(=O)NC1CCCCC1	-3	-14
COc1ccc(N(CC(=O)NC2CCCC2)C(=O)CCC(=O)Nc2nc(C)cs2)cc1OC	53*	·
COc1ccc(C(=O)N[C@H](C(=O)Nc2ccc(S(=O)(=O)N3CCOCC3)cc2)C(C)C)cc1	5	·

Screens as filed in PubChem.
